40 compounds from PubChem BioAssay (NCATS) can be followed below.

Several values for one entry are separate records, joined by “and”; a condition that tells them apart may be missing. Identical values can stand only once. Results filed as inconclusive are left out. Unmarked numbers belong to inactive results. Activity calls are given as the source filed them. The call rests on the fitted dose curve; in most records, active means well fitted cell-killing curve with a large enough effect; inconclusive means small, poorly fitted or top-dose-only effect, or effect the other way; inactive means no such curve, though single readings can be large or run the other way.
Potency means the concentration at half of the fitted maximal effect.

This assay can be described thus: Viability qHTS for spleen associated tyrosine kinase inhibitor (SYKi) drug resistant MV4-11 cells (AID 1963824). Further: nearly all actives have a fitted effect of over 35% in size. Particulars: SYKi-resistant MV4-11 viability, CellTiter-Glo, 72 h; series mostly up to 45 µM. The text has this:
Department of Medicine, Hematology/Oncology
University Hospital Frankfurt, Germany.
Trials have shown promising clinical activity of the selective SYK inhibitor entospletinib in patients with high expressing HOXA9/MEIS1 acute leukemias. As the development of resistance mechanisms is a common problem in the use of targeted drugs, we performed a chemical library screen to identify drug sensitivities in SYK inhibitor resistant AML cells. […] Glucocorticoids are potent immunosuppressants which work in part by inhibiting the transcription of cytokine genes.
Described herein is a viability screen to look for activity in the SYK inhibitor drug resistant cell line against four NCATS compound libraries (MIPE 5.0, NPC, NPACT, and Kinase) totaling 11372 compounds. Active hits were reacquired for confirmation and further secondary assay testing.
SEQUENCE No. (e.g., 1, 2, 3, etc.); […] (e.g., Cells, Incubation, Reagent, etc.); VALUE; DESCRIPTION.
1; Media; 2uL; white, solid-bottom Corning assay plate.
2; Compounds; 23nL; Echo acoustic dispenser.
3; Cell; 5uL; 500 cells per well.
4: Incubation; 72hr; 37 C, 5% CO2, 95% humidity.
5; Reagent; 3uL; CellTiter-Glo reagent (Promega).
6; Incubation; 10min; room temperature.
7; Detection; Luminescence; ViewLux plate reader (PerkinElmer).
NOTES (numbers refer to Sequence numbers above
1. Quantitative high-throughput screening (qHTS) of small molecule compounds was conducted on drug resistant SYKi MV4-11 cell line.
2. Twenty-three nanoliter of small molecule compounds were added to each assay plates using the Echo acoustic dispenser (Beckman Coulter).
3. Cells were seeded into the assay plates at a final density of 500 cells in 5uL of media per well using the Multidrop Combi dispenser.
4. Plates were covered with stainless steel gasketed lids and incubated for 72 hours at standard cell culture conditions.
5. Viability was assessed by adding 3uL of CellTiter-Glo detection reagent (Promega).
6. Plates were covered with gasket lids and incubated for 10 minutes at room temperature.
7. Luminescence was measured on a ViewLux plate reader (PerkinElmer).
For `O=C1NS(=O)(=O)c2ccccc21`, the Potency result was “inactive”.

As for `Nc1nc(Cl)nc2c1ncn2[C@@H]1O[C@H](CO)[C@@H](O)[C@H]1F`, the Potency is 0.164 µM (active).

Turning to `CN1Cc2cc(C(=O)N3CCC(C4CCNCC4)CC3)ccc2N[C@@H](CC(=O)O)C1=O`, the Potency entry was “inactive”.

As to `CCOc1ccc(-c2nc(-c3cccc4c3CCC4NCCO)no2)cc1OCC` (stereo not given), the Potency is 13 µM (active).

As for `CN(C)CCCNC(=O)c1ccc(-c2cc(O)c3ncccc3c2)cc1`, the Potency is 5.17 µM (active) and 14.8 µM (active).

As to `COc1cc(OC)cc(-c2ccc3c(-c4ccc(F)cc4)[nH]nc3n2)c1`, the Potency result was “inactive”.

Turning to `CC(=O)C1CCC2C3CCC4=CC(=O)CCC4(C)C3CCC12C` (stereo not given), the Potency is 9.34 µM (active).

Consider `CN(C)c1nc(NC2CCC(NCCc3ccc(Br)cc3OC(F)(F)F)CC2)nc2ccccc12` (stereo not given), for which the Potency was 0.651 µM (active).

Turning to `CCc1cc(/C(C)=N/OCc2ccc(C3CCCCC3)c(C(F)(F)F)c2)ccc1CN1CC(C(=O)O)C1`, the Potency is 14.8 µM (active).

As for `c1ccc(CNc2nc(NCc3ccccc3)c3ccccc3n2)cc1`, the Potency is 2.09 µM (active).

As to `CC1(C)CCC(C)(C)c2cc([C@@H](O)C(=O)Nc3ccc(C(=O)O)cc3F)ccc21`, the Potency was 5.17 µM (active).

With `Cn1cc(-c2ccc(-c3cncc(Cl)c3N3CCC4(CCNC4=O)CC3)cc2)cn1`, the Potency is 1.48 µM (active).

With `CC1(C)CCC2(C(=O)OC3OC(COC4OC(CO)C(O)C(O)C4O)C(O)C(O)C3O)CCC3(C)C(=CCC4C5(C)CCC(OC6OCC(O)C(O)C6O)C(C)(C)C5CCC43C)C2C1O` (stereo not given), the viability, % of control was 90.4% [at 9.25 µM].

`Nc1c2ccccc2nc2ccccc12`: the Potency is 3.76 µM (active).

For the compound `CC(=O)O[C@@H]1CC(C)=C2[C@H]1[C@H](C)CC[C@H]2/C=C(\C)C(=O)O`, the Potency was 16.4 µM (active).

On to `C=C1CCC[C@]2(C)C[C@]3(O)OC(=O)C(C)=C3C[C@@H]12`, for which the Potency entry was “inactive”.

With `Cc1ccc(-c2c(C(=O)CF)n(CCCO)c3ncnc(N)c23)cc1`, the Potency was 10.3 µM (active).

Regarding `O=C(O)CCNC(=O)c1ccc(N=Nc2ccc(O)c(C(=O)O)c2)cc1`, the Potency result was “inactive”.

`CC(=O)O[C@H]1C(=O)[C@@]2(C)C([C@H](OC(=O)c3ccccc3)[C@]3(O)C[C@H](OC(=O)[C@H](O)[C@@H](NC(=O)c4ccccc4)c4ccccc4)C(C)=C1C3(C)C)[C@]1(OC(C)=O)CO[C@@H]1C[C@@H]2O` (stereo not given in full): the Potency was 3.6 nM (active) and 7.4 nM (active).

With `NCc1ccc(Nc2ncc(F)c(Nc3ccccc3)n2)cc1`, the Potency is 1.46 µM (active).

With `c1coc(CNc2ncnc3nc[nH]c23)c1`, the Potency is 18.6 µM (active).

As to `C=C1C[C@@H]2CC[C@@]34C[C@H]5O[C@H]6[C@@H](O3)[C@H]3O[C@H](CC[C@@H]3O[C@H]6[C@H]5O4)CC(=O)C[C@@H]3[C@@H](OC)[C@@H](C[C@H](O)CN)O[C@H]3C[C@H]3O[C@@H](CC[C@@H]1O2)C[C@@H](C)C3=C`, the Potency is 0.0005 µM (active).

On to `CC(/C=C1\SC(=S)N(CC(=O)O)C1=O)=C\c1ccccc1`, for which the Potency entry was “inactive”.

With `CC(=O)O[C@@H]1[C@H](O[C@@H]2O[C@H](CO)[C@@H](O)[C@H](O)[C@H]2O)[C@@H](O[C@@H]2O[C@@H](C)[C@H](O)[C@@H](O[C@@H]3O[C@H](CO)[C@@H](O)[C@H](O)[C@H]3O)[C@H]2O)[C@H](OC(=O)C23CCC4(C)C(=CCC5C6(C)CC(O)C(O[C@@H]7O[C@H](C(=O)O)[C@@H](O)[C@H](O)[C@H]7O)C(C)(C(=O)O)C6CCC54C)C2CC(C)(C)CC3O)O[C@@H]1C` (stereo not given in full), the viability, % of control was 102% [at 9.25 µM].

For the compound `O=C(O)C(Cc1cc(I)c(O)c(I)c1)c1ccccc1` (stereo not given), the Potency result was “inactive”.

Turning to `C[C@@H]1CN(CC(=O)Nc2ccc3c(c2)Cc2cccc(-c4cc(=O)cc(N5CCOCC5)o4)c2S3)C[C@H](C)O1`, the Potency was 4.68 µM (active).

Take `CN[C@@H](C)C(=O)N[C@H](C(=O)N1CCC[C@H]1C(=O)Nc1snnc1-c1ccccc1)C1CCCCC1`: the Potency was 0.132 µM (active).

With `CCCCCC(C)N` (stereo not given), the Potency result was “inactive”.

Consider `CC(=O)c1ccc(S(=O)(=O)NC(=O)NC2CCCCC2)cc1`, for which the Potency entry is “inactive”.

As for `CCOC(=O)CCC(=O)O[C@H]1[C@H](O[C@@H]2[C@@H](C)[C@H](O[C@H]3C[C@@](C)(OC)[C@@H](O)[C@H](C)O3)[C@@H](C)C(=O)O[C@H](CC)[C@@](C)(O)[C@H](O)[C@@H](C)C(=O)[C@H](C)CC2(C)O)O[C@H](C)C[C@@H]1N(C)C` (stereo not given in full), the Potency entry is “inactive”.

For the compound `Cc1cc(Nc2cc(N3CCN(C)CC3)nc(Sc3ccc(NC(=O)C4CC4)cc3)n2)n[nH]1`, the Potency was 0.0291 µM (active).

On to `COc1ccc(-c2c(C)nn3c(NCCN4CCOCC4)cc(C)nc23)cc1OC`, for which the Potency is 9.2 µM (active).

For `CN1c2ccccc2C(=O)N2CCc3c([nH]c4ccccc34)C21` (stereo not given), the Potency was 1.16 µM (active).

As for `Cc1sc2c(c1C)C(c1ccc(Cl)cc1)=N[C@@H](CC(=O)Nc1ccc(OCCOCCOCCOCCNc3cccc4c3C(=O)N(C3CCC(=O)NC3=O)C4=O)cc1)c1nnc(C)n1-2` (stereo not given in full), the Potency was 0.0166 µM (active).

Take `NC(=O)c1cc[n+](CC2=C(C(=O)[O-])N3C(=O)[C@@H](NC(=O)Cc4cccs4)[C@H]3SC2)cc1`: the Potency result was “inactive”.

Consider `CN(C)C(=O)C(CCN1CCC(O)(c2ccc(Cl)cc2)CC1)(c1ccccc1)c1ccccc1`, for which the Potency is 15 µM (active) and 10.5 µM (active).

Consider `OC[C@H]1O[C@@H](OCCc2ccccc2)[C@H](O[C@@H]2OC[C@@H](O)[C@H](O)[C@H]2O)[C@@H](O)[C@@H]1O`, for which the Potency entry was “inactive”.

Regarding `Nc1ncn([C@@H]2O[C@H](CO)[C@@H](O)[C@H]2O)c(=O)n1`, the Potency is 1.66 µM (active).

Consider `O=C(CCCCCCNC(=O)c1cnc(N(c2ccccc2)c2ccccc2Cl)nc1)NO`, for which the Potency is 2.63 µM (active).

With `N[C@@H](Cn1ccc(=O)c(O)c1)C(=O)O`, the viability, % of control was 98% [at 4.97 µM].
